Only some compounds are listed: those with a hit (about 3% of all), similar ones and a draw of the others.
KDM5B inh = KDM5B demethylase inhibition; KDM5B demethylase, FDH-coupled NADH fluorescence (FDH is formaldehyde dehydrogenase); Potency, µM (titrated, usually from 57.7 µM), most hits filed as inhibitors; 220,000 compounds, 2.6% hits; note: potency is the fitted concentration of half-maximal effect; 0% is about no effect; nearly all actives have a fitted effect of over 70% in size
Target sequence (Q9UGL1 whole entry, looked up): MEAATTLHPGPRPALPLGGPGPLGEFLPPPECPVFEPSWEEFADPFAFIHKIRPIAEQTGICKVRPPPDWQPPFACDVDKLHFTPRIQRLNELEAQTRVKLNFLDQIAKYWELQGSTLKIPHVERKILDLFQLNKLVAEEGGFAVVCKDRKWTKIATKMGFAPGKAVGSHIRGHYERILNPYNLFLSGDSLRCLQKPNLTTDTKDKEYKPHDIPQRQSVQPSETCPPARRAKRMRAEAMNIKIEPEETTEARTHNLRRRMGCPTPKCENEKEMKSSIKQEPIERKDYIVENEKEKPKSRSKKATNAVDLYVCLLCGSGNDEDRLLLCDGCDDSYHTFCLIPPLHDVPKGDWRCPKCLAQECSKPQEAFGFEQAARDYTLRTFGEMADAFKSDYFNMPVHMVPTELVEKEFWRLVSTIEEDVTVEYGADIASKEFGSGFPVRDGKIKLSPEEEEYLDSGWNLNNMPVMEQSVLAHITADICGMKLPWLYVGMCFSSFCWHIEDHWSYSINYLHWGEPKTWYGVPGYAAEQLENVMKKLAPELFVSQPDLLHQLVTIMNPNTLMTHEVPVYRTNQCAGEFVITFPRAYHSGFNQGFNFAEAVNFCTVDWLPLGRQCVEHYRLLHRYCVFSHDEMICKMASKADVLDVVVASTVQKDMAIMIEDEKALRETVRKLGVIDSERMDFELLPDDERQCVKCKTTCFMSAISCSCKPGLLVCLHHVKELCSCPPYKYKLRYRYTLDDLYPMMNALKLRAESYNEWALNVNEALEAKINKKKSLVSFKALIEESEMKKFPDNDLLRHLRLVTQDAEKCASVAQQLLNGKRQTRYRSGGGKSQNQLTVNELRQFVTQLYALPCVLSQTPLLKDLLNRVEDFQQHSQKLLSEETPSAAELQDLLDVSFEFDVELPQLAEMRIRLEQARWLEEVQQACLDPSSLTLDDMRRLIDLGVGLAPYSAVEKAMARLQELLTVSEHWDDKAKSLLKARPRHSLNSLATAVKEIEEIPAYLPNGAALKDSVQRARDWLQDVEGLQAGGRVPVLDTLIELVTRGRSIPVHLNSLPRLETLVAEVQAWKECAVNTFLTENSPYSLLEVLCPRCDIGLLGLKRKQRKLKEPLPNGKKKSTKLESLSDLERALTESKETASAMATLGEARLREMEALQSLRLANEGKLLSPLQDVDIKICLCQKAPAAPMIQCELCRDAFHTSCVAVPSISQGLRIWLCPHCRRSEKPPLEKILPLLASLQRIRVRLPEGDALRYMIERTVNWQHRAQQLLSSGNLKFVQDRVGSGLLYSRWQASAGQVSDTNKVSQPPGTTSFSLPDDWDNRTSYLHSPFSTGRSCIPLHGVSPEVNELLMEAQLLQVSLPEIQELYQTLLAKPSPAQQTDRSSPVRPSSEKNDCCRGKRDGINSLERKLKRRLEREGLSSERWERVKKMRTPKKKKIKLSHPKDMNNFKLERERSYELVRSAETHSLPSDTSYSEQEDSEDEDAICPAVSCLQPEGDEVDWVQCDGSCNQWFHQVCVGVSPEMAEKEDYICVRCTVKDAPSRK
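Inhibition is measured as reduced NADH fluorescence generation from FDH coupling to formaldehyde release. Truncated KDM5BΔAP at 200 nM final acts on H3K4me3 peptide (12.5 µM in substrate mix) in pH 7.5 HEPES buffer with Tween-20, 30 min, room temperature.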
HEK293 viab = counter-screen for SNCA expression inhibitors: cell viability; HEK-293-SNCA-luc viability, GF-AFC fluorescence, 24 h; Potency, µM (titrated, usually from 57.1 µM), for the others: at the top dose activity change, negative = cytotoxicity, usual class: cytotoxic; 150,000 compounds, 0.12% hits;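 note: potency is the fitted concentration of half-maximal effect; 0% = DMSO-treated cells and -100% = medium-only wells without cells; nearly all actives have a fitted effect of over 30% in size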
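Cytotoxicity counterscreen: after 24 h compound treatment of genome-edited SNCA-luciferase HEK-293 cells, live-cell protease substrate GF-AFC read by fluorescence after 30 min; activity scaled between DMSO (0%) and medium-only (-100%), curves Hill-fitted.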
IP6K1 inhibitor = blocks human inositol hexakisphosphate kinase 1 | activity change, % (series mostly up to about 58 µM) | IP6K1 kinase, ADP-Glo luminescence, 2 h; stronger effect = lower value | 140,000 compounds, 0.81% hits; in the data active = activity change below about -25%; note: % is set by controls: 0 for no effect and ±100 for the full control effect
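ADP-Glo luminescence measures ADP made by human IP6K1 during a 2 h RT reaction with ATP/IP6 (mix at 1.3 mM/130 uM); top library doses 57.5 and 19.1 uM final.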
SNCA expr inh = SNCA gene expression inhibition | HEK-293 SNCA-luciferase knock-in, luminescence, 24 h | Potency, µM (doses to about 57.2 µM), without a hit: at the highest dose activity change, negative = inhibition, hits mostly inhibitors | 140,000 compounds, 0.17% hits;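 note: potency is the fitted concentration of half-maximal effect; plate controls were DMSO cells for no effect and cell-free wells for full effect; nearly all actives have a fitted effect of over 45% in size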
* marks the source's active call; other numbers are inactive results; i = inactive; ? = inconclusive; / = not tested or not shown; [ ] = dose if it differs, or a comment. Unless noted, calls come from the whole dose curve; as a rule, active = well fitted curve in the direction sought with a large enough effect; inconclusive = small, poorly fitted or top-dose-only effect, or another doubt; inactive = no such curve, though single readings can be large; an effect the other way counts as inactive or inconclusive.

SMILES	KDM5B inh	HEK293 viab	IP6K1 inhibitor	SNCA expr inh
Cn1ccc2c(C(=O)NCCC(N)=O)nc(-c3cccc(C(F)(F)F)c3)cc21	14µM*	-13%[87.6 µM]	-2	-17%[87.6 µM]
CCOc1ccc(C(=O)NCCn2ccn3nc(-c4ccc(OC)cc4)cc3c2=O)cc1	8.9µM*	4%	1	40%
CC(Sc1ccccc1Cl)C(=O)NC1(C#N)CCSC1 (stereo not given)	i	/	/	/
NC(=O)C1CCCN(CCNc2cc(-c3ccccc3)nc3ccnn23)C1 (stereo not given)	32µM*	-1%	14	-8%
Cc1noc2c(-c3cccnc3)cc(-c3cccs3)nc12	?	-8%[87.6 µM]	6	-29%[87.6 µM]
COc1ccccc1-c1nc(C(=O)N2CCC(C#N)CC2)n2ccccc12	28µM*	2%	9	-7%
Cc1ccccc1NC(=O)Cc1c[nH]c2ncc(-c3cnn(C)c3)cc12	?	4%[87.6 µM]	3	58%[87.6 µM]
Fc1ccc(CN2Cc3[nH]cnc3C[C@H]2c2nc(-c3ccc(F)c(Cl)c3)no2)cc1	35µM*	-19%[87.6 µM]	-8	29%[87.6 µM]
CCCc1noc(-c2cccn3c(CNC(=O)C4CC4)nnc23)n1	25µM*	-2%	-2	-18%
CCCc1nn(-c2ccccc2C)c(OC(C)=O)c1-c1ccc(NC(C)=O)cc1	i	9%	19	-24%
O=C1COc2ccc(-c3ccc4c(c3)OCO4)nc2CN1Cc1ccc(F)cc1	35µM*	-9%[87.6 µM]	-1	-5%[87.6 µM]
c1coc(-c2ccnc3nc(-c4cccs4)nn23)c1	28µM*	-7%	2	8%
CCn1cnc2c1c(=O)n(CC(=O)NC(C)c1ccccc1F)c(=O)n2Cc1ccccc1 (stereo not given)	i	/	/	/
CCN1c2cc(C(=O)N3CCN(c4ccccc4)CC3)ccc2C(=O)N2CCCCCC21 (stereo not given)	?	-7%[12.5 µM]	16	-20%
O=C(c1ccc2c(c1)OCO2)N1CCC(c2nnc3n2CCNC3)CC1	50µM*	4%	11	-12%
COc1ccc(CC(=O)N2CCC3(CC2)CN(c2ncccn2)CC3CO)cc1 (stereo not given)	?	2%	16	9%
Cc1ccc(-n2nc(C)c([C@@H]3C=C[C@@H](NCc4ccc(N(C)C)cc4)C3)c2C)cc1Cl	40µM*	?	14	?
COc1ccc(-c2ccc3nnc(CNC(=O)c4ccc(OC)nc4OC)n3n2)cc1	32µM*	-13%	19	15%
O=c1c2nc(-c3ccncc3)ccc2ncn1-c1ccccc1	i	2%[87.6 µM]	16	11%[87.6 µM]
Cc1ccc(NC(=O)Nc2ccc(C)n(CC(=O)Nc3ccccc3)c2=O)cc1	?	12%	-1	88%
CCOc1ccc(NC(=O)c2nc(S(=O)(=O)Cc3ccc(C)cc3)ncc2Cl)cc1	i	/	/	/
O=C(Cn1ccn2nc3c(c2c1=O)CCCC3)NCc1cccs1	20µM*	10%	13	30%
CN(C)C[C@@H]1CN(C2CCOCC2)C[C@H]1NC(=O)c1n[nH]c2ccccc12	22µM*	27%	4	32%
Cc1ncccc1-c1nc2cc(C(=O)NC3CC3)ccc2o1	/	2%[87.6 µM]	18	4%[87.6 µM]
O=C(Nc1cccc(F)c1)Nc1ccnn1C1CCN(C(=O)CCN2CCCO2)CC1	i	/	/	/
SMILES	KDM5B inh	HEK293 viab	IP6K1 inhibitor	SNCA expr inh
O=C(c1nccc2ccccc12)N1CCc2c(nc3cc(-c4ccccc4)[nH]n3c2=O)C1	?	4%	19	-6%
COc1ccc(CN2CCn3c(nn(-c4ccc(F)cc4F)c3=O)C2)cc1	22µM*	10%	4	4%
CCOc1ccc(-c2nc(C#N)c(NCc3ccccc3Cl)o2)cc1	i	/	/	/
N#Cc1cccc(-c2cn3c(n2)N(C(=O)c2ccoc2)CCC3)c1	25µM*	-11%	4	18%
COc1ccccc1-c1cc(C(=O)NCc2c(C)cc(C)[nH]c2=O)c2c(c1)N(C)CCO2	?	?	-1	?
CC(=O)c1ccc(C(=O)N(C)Cc2ccc(C)cc2C)s1	i	/	/	/
CC(C)NC(=O)c1nc2sccn2c1-c1ccc(C(F)(F)F)cc1	/	-11%[87.6 µM]	48	-13%[87.6 µM]
COc1ccnc(-c2nnc3ccc(N4CCc5ccccc5CC4)nn23)c1	32µM*	-24%[87.6 µM]	-22	-16%[87.6 µM]
CN(C)c1cccc(-c2nccc3c(=O)cc(N4CCOCC4)oc23)c1	35µM*	5%[87.6 µM]	-23	-12%[87.6 µM]

Compound activity (PubChem BioAssay)
